Measurements published in ChEMBL document CHEMBL3988442, “University of Dundee, Small-Polar-MMV Screening Library” (2021).
Among all 48,000 compounds or so, about 13,000 (27%) showed an effect of 50% or more. Some of the results follow.

What follows are compounds tested on Wolbachia pipientis (assay: Anti-Wolbachia Cell-Based Screen). Settings: 5 µM.
Format: functional
Set-up: scale not given: in the data most compounds retested in dose-response had high values

Going from `Cc1cc(C)n(CC2CCCN2C(=O)c2nccc3ccccc23)n1` (centres undefined) to `Cc1cc(C)n(CC2CCCN2C(=O)c2ccc3ccccc3n2)n1` (centres undefined), the “Percent Effect” value falls from 117.1% to 90.81%.

First: Cc1cc(C)n(CC2CCCN2C(=O)Cc2cn3ccccc3n2)n1 (centres undefined)
Second: Cc1cc(C(=O)N2CCCC2Cn2nc(C)cc2C)on1 (centres undefined)
The “Percent Effect” value of the first is higher: 13.26% for the first, -0.3102% for the second.

First: Cn1nnnc1SCCNC(=O)c1c[nH]nc1C1CCCCC1
Second: CCCN(C(=O)c1cc2c([nH]c1=O)CCCC2=O)C1CCCCC1
The “Percent Effect” value of the first is lower: -16.51% for the first, -3.902% for the second.

Going from `O=C1CCC(c2ccccc2)(c2ccccc2)CN1CCO` to `CN(Cc1nnc(C2CC2)n1C)C1CCN(Cc2ccccc2)C1` (centres undefined), the “Percent Effect” value falls from -6.27% to -8.297%.

Going from `Cc1nc[nH]c1CN1CCN(C(=O)c2cccs2)[C@H]2CS(=O)(=O)C[C@H]21` to `CCc1cnc(CN(C)C2CCN(CCc3cccs3)C2)o1` (centres undefined), the “Percent Effect” value rises from -2.944% to 3.074%.

Going from `CN1CCOC(CNCc2cnc(C(C)(C)C)s2)C1` (centres undefined) to `CCN1CCOC(CNCc2cnc(C(C)(C)C)s2)C1` (centres undefined), the “Percent Effect” value rises from 83.62% to 96.59%.

Going from `CC(C)(C)c1ncc(CNCC2CN(C3CC3)CCO2)s1` (centres undefined) to `CC(C)(C)c1ncc(CNCC2CCCn3ccnc32)s1` (centres undefined), the “Percent Effect” value falls from 77.82% to -12.55%.

Compared with `CCN(CC)c1ncc(CNCC2CCCn3ccnc32)s1` (centres undefined), `CCN1CCOC(CNCc2cnc(N(CC)CC)s2)C1` (centres undefined) is higher in “Percent Effect” value: 9.152% for the first, 78.01% for the second.

First: CCN(CC1CN(Cc2ncc(C)o2)CCO1)c1cccnn1 (centres undefined)
Second: CCN1CCOC(CNc2nccc(C(F)(F)F)n2)C1 (centres undefined)
The “Percent Effect” value of the first is higher: 0.3637% for the first, -2.512% for the second.

First: CCC(CCNCc1cnc(C2CCC2)s1)N1CCCC1=O (centres undefined)
Second: Cc1ccc(N2CCC(NCc3cnc(C4CCC4)s3)CC2)nc1
The “Percent Effect” value of the first is lower: 3.115% for the first, 10.22% for the second.

Going from `COCC(=O)N1C[C@H]2CCCC(OCc3cccnc3)[C@H]2C1.O=C(O)C(F)(F)F` (some centres undefined) to `Cc1nc(CN2C[C@@H]3CN(C(=O)[C@H]4CCCO4)C[C@@H]3C2=O)cs1.O=C(O)C(F)(F)F`, the “Percent Effect” value rises from -11.84% to -7.059%.

Going from `COc1ccc(CN2CCO[C@H]3CN(C4CCCC4)CC[C@H]3C2=O)cc1.O=C(O)C(F)(F)F` to `O=C(O)C(F)(F)F.O=C([C@H]1CC[C@@H]2[C@@H](CCN2Cc2nccs2)O1)N1CCOCC1`, the “Percent Effect” value rises from 4.442% to 110.8%.

Going from `CNC(=O)[C@H]1C[C@@H]2CCN(Cc3nccs3)C[C@H]2O1.O=C(O)C(F)(F)F` to `CC1CCN(C(=O)[C@@H]2C[C@@H]3CCN(Cc4nccs4)C[C@H]3O2)CC1.O=C(O)C(F)(F)F`, the “Percent Effect” value rises from -7.914% to 95.79%.

Compared with `O=C(O)C(F)(F)F.O=C(O)C(F)(F)F.O=C(O)C(F)(F)F.c1cncc(C[C@H]2[C@H](N3CCOCC3)CCN2Cc2nccs2)c1`, `O=C(O)C(F)(F)F.O=C([C@@H]1C[C@H]2[C@H](CCN2Cc2nccs2)O1)N1CCOCC1` is lower in “Percent Effect” value: 6.166% for the first, -8.158% for the second.

First: CC1CCN(C(=O)[C@@H]2CC[C@@H]3[C@@H](CCN3c3ncc(F)cn3)O2)CC1.O=C(O)C(F)(F)F
Second: CC1CCN(C(=O)[C@H]2CC[C@@H]3[C@@H](CCN3Cc3nccs3)O2)CC1.O=C(O)C(F)(F)F
The “Percent Effect” value of the first is lower: -5.679% for the first, 83.2% for the second.

First: Cc1nc(CN2CC[C@@H]3O[C@@H](C(=O)N4CCOCC4)C[C@@H]32)cs1.O=C(O)C(F)(F)F
Second: COCCN1CC[C@@H]2O[C@H](COCc3csc(C)n3)CC[C@@H]21.O=C(O)C(F)(F)F
The “Percent Effect” value of the first is higher: 95.13% for the first, 5.526% for the second.

First: Cc1nc(C(C)(C)NC(=O)Nc2ccc(C#N)cc2)no1
Second: COCCn1ccc(NC(=O)Nc2cccc(C#N)c2)n1
The “Percent Effect” value of the first is lower: 2.937% for the first, 15.59% for the second.

First: NS(=O)(=O)c1cnn(-c2ccc(NC(=O)CC3CCCC3)cn2)c1
Second: CN(c1cccnc1N1CCCC1)S(=O)(=O)c1cccnc1
The “Percent Effect” value of the first is higher: 31.03% for the first, -4.578% for the second.

Going from `CC(=O)c1cccc(NC(=O)Cn2nc(-c3cccs3)oc2=O)c1` to `CC(=O)c1cccc(NC(=O)CCn2nc(-c3cccs3)oc2=O)c1`, the “Percent Effect” value falls from 114.8% to 94.26%.

First: N#Cc1cccc(NC(=O)CCn2nc(-c3cccs3)oc2=O)c1
Second: O=C(CCn1nc(-c2cccs2)oc1=O)Nc1cccc(F)c1
The “Percent Effect” value of the first is higher: 113.1% for the first, 101.8% for the second.

Going from `COC(=O)c1cccc(NC(=O)CCn2nc(-c3cccs3)oc2=O)c1` to `CNC(=O)c1cccc(NC(=O)Cn2nc(-c3cccs3)oc2=O)c1`, the “Percent Effect” value rises from -4.824% to -3.203%.

Going from `CC(=O)c1cccc(NC(=O)Cn2cnc(-c3cccs3)cc2=O)c1` to `CC(=O)c1cccc(NC(=O)COc2c(C)n(C)ccc2=O)c1`, the “Percent Effect” value falls from 8.004% to 5.404%.

First: O=C(CCNC(=O)c1ccoc1)Nc1cccc(F)c1
Second: O=C(O)[C@@H]1CN(C(=O)c2ccc(O)cc2)C[C@H]1c1cccc(F)c1
The “Percent Effect” value of the first is lower: 8.68% for the first, 133.5% for the second.

Going from `CC(C)N(CC(=O)Nc1cccc(C#N)c1)C1CC1` to `Cc1cccc(CN2CCC(N(C)Cc3nnc(C4CC4)n3C)C2)c1` (centres undefined), the “Percent Effect” value rises from -12.82% to 125.1%.

First: O=c1oc(-c2cccs2)nn1CC(O)c1ccc(F)cc1 (centres undefined)
Second: O=S(=O)(NCCC(O)c1cccs1)c1ccccc1Cl (centres undefined)
The “Percent Effect” value of the first is lower: -3.645% for the first, 10.54% for the second.

Compared with `CCn1ccnc1C1CCCN(c2nccc3ccccc23)C1` (centres undefined), `CCn1ccnc1CN1CCN(c2ncnc3ccsc23)CC1` is higher in “Percent Effect” value: -22.2% for the first, 18.95% for the second.

First: CCCNC(=O)CN1CCN(c2nc(CC)ns2)CC1
Second: Cc1nsc(NC(=O)NC2CCCN(C)C2)n1 (centres undefined)
The “Percent Effect” value of the first is higher: -2.637% for the first, -12.87% for the second.

First: Cn1cc(CNCCOc2ccc(F)c(F)c2)c(-c2cccnc2)n1
Second: O=C(O)[C@@H]1CN(C(=O)c2ccc(F)c(F)c2)C[C@H]1c1cccc(F)c1
The “Percent Effect” value of the first is lower: 7.876% for the first, 133.7% for the second.

Going from `Cc1nsc(NC(=O)NC2CCOCC2)n1` to `Cl.O=C(Nc1nc2c(s1)CNCC2)NC1CCCC1`, the “Percent Effect” value rises from 5.232% to 156.5%.

Compared with `O=C(Nc1nc2c(s1)CN(S(=O)(=O)C1CC1)CC2)c1c(F)cccc1F`, `Cl.O=C(Nc1nc2c(s1)CNCC2)C1CC1` is higher in “Percent Effect” value: -9.469% for the first, 114.1% for the second.

Going from `CCc1c(C)nc2n(c1=O)CC(C(=O)Nc1nc3c(s1)CCCC3)CS2` (centres undefined) to `O=C(Nc1nc2c(s1)CCC2)NC1CCCC1`, the “Percent Effect” value rises from 1.424% to 91.02%.

Going from `CC(NC(=O)Nc1nncs1)C(=O)NC1CCCC1` (centres undefined) to `Cc1nnc(NC(=O)NC(C)C(=O)NC2CCCC2)s1` (centres undefined), the “Percent Effect” value falls from 12.84% to -0.7919%.

Compared with `CN(Cc1nnc(-c2cccs2)o1)Cc1nc2c(s1)CCCC2`, `CN(Cc1nnc(C2CC2)n1C)C1CCN(CCc2cccs2)C1` (centres undefined) is higher in “Percent Effect” value: -3.278% for the first, 1.002% for the second.

Going from `O=C1CC(c2ccccc2)c2c(n3ccsc3nc2=O)N1` (centres undefined) to `O=C(O)[C@@H]1CN(C(=O)c2ccc3[nH]nnc3c2)C[C@H]1c1ccccc1`, the “Percent Effect” value rises from 12.02% to 101.1%.

Going from `Cc1oc(C(C)C)cc1C(=O)N1CCN(c2cnn(C)c(=O)c2)CC1` to `Cc1ccc(C(=O)N2CCN(C(=O)C(C)n3ccnc3)CC2)cc1F` (centres undefined), the “Percent Effect” value rises from -13.93% to -10.24%.

First: N#Cc1ccccc1C(=O)N1C[C@H]2CC[C@@H]1CN(c1ncccn1)C2
Second: O=C(O)[C@@H]1CN(C(=O)c2ccc3nccnc3c2)C[C@H]1c1ccncc1
The “Percent Effect” value of the first is lower: -29.72% for the first, -8.549% for the second.

Going from `Cc1nc(CN2CCC(N(C)Cc3nnc(C4CC4)n3C)C2)cs1` (centres undefined) to `Cc1cnc(CN2CCC(N(C)Cc3nnc(C4CC4)n3C)C2)cn1` (centres undefined), the “Percent Effect” value falls from 109.7% to -1.467%.

Going from `CN(Cc1nnc(C2CC2)n1C)C1CCN(Cc2ccncc2)C1` (centres undefined) to `CN(Cc1nnc(C2CC2)n1C)C1CCN(CCc2ccncc2)C1` (centres undefined), the “Percent Effect” value falls from 97.4% to -12.03%.

Going from `CN(Cc1nnc(C2CC2)n1C)C1CCN(Cc2ccc(F)cc2)C1` (centres undefined) to `CN(Cc1nnc(C2CC2)n1C)C1CCN(Cc2ccccc2F)C1` (centres undefined), the “Percent Effect” value falls from 5.91% to 2.374%.

First: CN(Cc1nnc(C2CC2)n1C)C1CCN(CCc2ccccc2)C1 (centres undefined)
Second: CN(Cc1nnc(C2CC2)n1C)C1CCN(Cc2nccn2C)C1 (centres undefined)
The “Percent Effect” value of the first is lower: -2.973% for the first, 117.3% for the second.

Going from `CCc1cnc(CN(C)C2CCN(Cc3nnc(C4CC4)n3C)C2)o1` (centres undefined) to `CCn1c(C)nnc1CN(C)C1CCN(Cc2nccn2C)C1` (centres undefined), the “Percent Effect” value falls from 100.6% to -10.2%.

Going from `CCC(=O)NCC(=O)NCc1cc(Br)ccc1OC(F)F` to `COC(=O)CNC(=O)C12CCC(=O)N1c1cc(Cl)ccc1S2` (centres undefined), the “Percent Effect” value falls from 6.284% to -3.577%.

Compared with `CCOC(=O)C1CN(S(C)(=O)=O)Cc2ncn(CC)c21` (centres undefined), `COc1ccc(C(=O)N2C[C@@H](C(=O)O)[C@H](c3ccccc3)C2)c(C)c1` is lower in “Percent Effect” value: 9.527% for the first, -5.118% for the second.

Compared with `Cc1ccccc1[C@@H]1CN(C(=O)c2ccc3[nH]nnc3c2)C[C@H]1C(=O)O`, `O=C(O)[C@@H]1CN(C(=O)c2ccc3[nH]nnc3c2)C[C@H]1c1cccc(F)c1` is lower in “Percent Effect” value: 1.706% for the first, 0.7419% for the second.

Compared with `Cc1ccc(C(=O)N2C[C@@H](C(=O)O)[C@H](c3ccncc3)C2)cc1F`, `Cc1ccc(F)c(C(=O)N2C[C@@H](C(=O)O)[C@H](c3ccncc3)C2)c1Cl` is lower in “Percent Effect” value: 1.77% for the first, -4.386% for the second.

Going from `O=C(O)[C@@H]1CN(C(=O)c2cc(C3CC3)n[nH]2)C[C@H]1c1cccc(F)c1` to `O=C(O)[C@@H]1CN(C(=O)c2ccc(Cl)cc2)C[C@H]1c1cccc(F)c1`, the “Percent Effect” value rises from -7.697% to 111.8%.

First: COc1ccc(C(=O)N2C[C@@H](C(=O)O)[C@H](c3cccc(F)c3)C2)c(O)c1
Second: CC(NC(=O)c1ccc(C(N)=O)cc1)c1cccc(N2CCOC2=O)c1 (centres undefined)
The “Percent Effect” value of the first is lower: -6.268% for the first, 7.135% for the second.
